Source: PubChem BioAssay AID485317 (Broad Institute, 2010)
The campaign covered roughly 290,000 compounds. About 11,000 (3.8%) were called active.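 Rule for the calls: active = mean replicate inhibition above about 79%, with every replicate also reaching it (limit read from the data); inconclusive = only one of the two criteria met; inactive = mean below limit and not every replicate reaching it.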 This excerpt belongs to a sample that is enriched for actives.

Target: FAD-linked sulfhydryl oxidase ALR (Homo sapiens) (UniProt P55789)
Sequence (P55789 whole entry, looked up): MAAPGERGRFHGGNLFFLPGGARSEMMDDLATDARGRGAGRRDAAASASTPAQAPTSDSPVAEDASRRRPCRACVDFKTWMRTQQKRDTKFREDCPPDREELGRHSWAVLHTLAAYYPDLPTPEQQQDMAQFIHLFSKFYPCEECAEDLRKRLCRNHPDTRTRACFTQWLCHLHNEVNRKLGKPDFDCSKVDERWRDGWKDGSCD
Test: ALR-catalysed DTT oxidation blockers – biochemical, H2O2 detection, HRP-luminol luminescence, single point, primary screen (AID 485317)
Details: purified ALR, stronger effect = higher value, concentration not given here

| Structure (SMILES) | inhibition |
| --- | --- |
| COc1ccccc1S(=O)(=O)NCc1ccc(C(=O)N(C)Cc2ccc(F)cc2)cc1 | -4.34% (inactive) |
| Cc1ccc2nc(-c3cccc(Br)c3)cc(C(=O)Nn3cnnc3)c2c1 | 1.88% (inactive) |
| CC(=O)NCCNC(=O)c1cc(-c2cccc3ccccc23)nc2ccccc12 | -1.4% (inactive) |
| O=C(NCCc1ccco1)c1ccc(OCc2cn3ccccc3n2)cc1 | -0.605% (inactive) |
| CSc1ncccc1C(=O)Nc1ccc2c(c1)OCO2 | -7.77% (inactive) |
| CCOc1ccc(C(=O)NCC(=O)N2CCN(c3ccc(C(F)(F)F)cn3)CC2)cc1 | 1.77% (inactive) |
| OCc1ccc(-c2ccccc2)c(-c2ccccc2)c1 | -3.81% (inactive) |
| O=c1nc(N/N=C/c2ccco2)cn[nH]1 | -0.901% (inactive) |
| COc1cc(/C=N/NC(=O)CCc2n[nH]c(=O)[nH]c2=O)ccc1O | 99.3% (active) |
| COc1ccc(S(=O)(=O)NCCCc2ccccc2)cc1 | -2.65% (inactive) |
| COc1ccccc1N=Cc1c(O)c2ccccc2oc1=O | 0.366% (inactive) |
| CN(C(=O)c1cccc(NC(=O)C2CCN(C(=O)OC(C)(C)C)CC2)c1)C1CCC1 | 4.19% (inactive) |
| FC(F)(F)c1nc2ccccc2nc1N/N=C/c1ccc(Cl)cc1 | -14.4% (inactive) |
| CCCCC/C=C/C1=CC(=O)C[C@H](c2ccc(Cl)cc2)C1 | 5.58% (inactive) |
| COc1cc(/C=C2/C(=O)NN(c3cccc(Cl)c3)C2=O)cc(Br)c1O | 98.2% (active) |
| CCn1c(=S)[nH]c2cc(S(=O)(=O)N3CCOCC3)ccc21 | 67.1% (inactive) |
| CSCCC(NC(=O)COc1ccccc1)C(=O)OCCOc1ccc(F)cc1 (configuration not stated) | -0.0039% (inactive) |
| O=C(Nc1cccc(S(=O)(=O)N2CCCCC2)c1)c1cncc(Br)c1 | -4.78% (inactive) |
| CCOC(=O)N1CCN(C(=O)c2ccc3c(c2)N(Cc2ccc(C)cc2)CCS3)CC1 | 93.4% (active) |

| Structure (SMILES) | inhibition |
| --- | --- |
| COc1ccc(NC(=O)CNc2cc(S(=O)(=O)N3CCOCC3)ccc2N2CCOCC2)c(OC)c1 | 1.23% (inactive) |
| CCN1C(=O)[C@H]2[C@@H](c3ccc(-c4ccc(F)cc4)cc3)N[C@@](Cc3ccccc3)(C(=O)OC)[C@H]2C1=O | -2.13% (inactive) |
| O=C(O)c1n[nH]nc1-c1ccccc1 | -0.621% (inactive) |
| COc1ccc(Oc2cn[nH]c2-c2ccc(OC)cc2O)cc1 | 97.1% (active) |
| O=C(Nc1ccc(N2CCCCC2)cc1)c1cc(S(=O)(=O)N2CCOCC2)ccc1F | 40.2% (inactive) |
| CCOC(=O)CSc1nc2ccc(C)cc2[nH]1 | -3.78% (inactive) |
| CC1CCCCC12NC(=O)N(CC(=O)Nc1ccc(S(=O)(=O)Nc3ncccn3)cc1)C2=O (configuration not stated) | 91.2% (active) |
| COc1ccccc1-c1nn(Cc2ccccc2)cc1C(=O)N1CCN(c2ncccn2)CC1 | 1.87% (inactive) |
| C=CC[C@H](CC(=O)NCCO)C(=O)N[C@@H](COC(=O)[C@@H](CC=C)Cc1ccc(F)cc1)Cc1c[nH]c2ccccc12 | 6.65% (inactive) |
| O=C(NCC1CC1)c1onc(CSc2ccccc2)c1C(=O)NCC1CC1 | -11.1% (inactive) |
| Cc1cc(NC(=O)COC(=O)/C=C/c2ccc(C)o2)no1 | -2.34% (inactive) |
| COc1ccc(C(=O)O)cc1S(=O)(=O)NCc1cccnc1 | -5.82% (inactive) |
| CCc1nnc(NC(=O)CSc2nc3c(c(=O)n2-c2ccccc2OC)SCC3)s1 | 1.36% (inactive) |
| O=C(c1ccncc1)N1CCN(S(=O)(=O)c2cccc([N+](=O)[O-])c2)CC1 | -48.9% (inactive) |
| Cc1ccc(NC(=O)CSc2nn3c(=O)c(C)nnc3s2)cc1Cl | 98.9% (active) |
| COC(=O)c1ccc(C)c(NC(=O)Cn2c(C)csc2=O)c1 | -1.89% (inactive) |
| Cc1c(NC(=O)CSCc2ccccc2)cccc1C(=O)O | -23.6% (inactive) |
| Cc1ccc2nc(NC(=O)CSc3nc(=O)n(CCCN(C)C)c4c3CCC4)sc2c1 | 97.3% (active) |
| Nc1c(-c2ccccc2)nnn1Cc1ccccc1 | -6.35% (inactive) |

| Structure (SMILES) | inhibition |
| --- | --- |
| COc1ccc(NS(=O)(=O)c2cc(NC(=O)COc3ccccc3F)ccc2OC)cc1 | -2.82% (inactive) |
| O=C(Nc1ccccc1)Nc1ccccc1C(=O)NCc1ccco1 | -2.76% (inactive) |
| Cc1nn(C)cc1C(=O)NNC(=S)Nc1ccc(Cl)cc1 | 49.6% (inactive) |
| O=C(COC(=O)c1ccco1)Nc1ccc(Cl)cn1 | -2.69% (inactive) |
| Cc1ccc(N2CCN(c3ccc(C)cc3)C2c2ccccn2)cc1 | 86.9% (active) |
| CC(CCc1ccccc1)NC(=O)c1ccc(Br)o1 (configuration not stated) | -19.9% (inactive) |
| O=C(CSc1ccc(-c2ccco2)nn1)NCc1ccc2c(c1)OCO2 | 3.65% (inactive) |
| O=[N+]([O-])c1ccccc1/C=C/CN1CCC(O)CC1 | -20.9% (inactive) |
| Fc1ccc(N2CCN(Cc3cnc(Oc4ccc(Br)cc4)s3)CC2)cc1 | 1.01% (inactive) |
| O=C(NNc1ncnc2c1cnn2-c1ccccc1)c1ccco1 | -5.39% (inactive) |
| COc1cccc(-c2ccc(SCC(=O)N3CCN(c4ccccc4)CC3)nn2)c1 | 88.3% (active) |
| CC(C)n1c(NCc2c[nH]c3ccccc23)nc2ccccc21 | 97.9% (active) |
| C[C@@H]1CN([C@H](C)CO)C(=O)c2cc(NC(=O)NC3CCCCC3)ccc2O[C@H]1CN(C)S(C)(=O)=O | 0.076% (inactive) |
| CCOc1ncccc1C(=O)OCc1cn2cc(Cl)ccc2n1 | -2.41% (inactive) |
| Cc1c(NC(=O)CN(C)CC(=O)Nc2ccc(F)c(F)c2F)c(=O)n(-c2ccccc2)n1C | -2.04% (inactive) |
| CCOC(=O)c1sc(NC(=O)CSc2nc(O)c(Cc3ccccc3)c(=O)[nH]2)nc1C | 98.6% (active) |
| O=C(c1ccc(NS(=O)(=O)c2ccc3[nH]c(=O)[nH]c3c2)cc1)N1CCCCC1 | 0.0938% (inactive) |
| COc1cc(NC(=O)c2[nH]cnc2C(N)=O)cc(C(=O)Nc2cccc(C(F)(F)F)c2)c1 | -4.54% (inactive) |
| CN(CC(=O)Nc1ccc(Cl)cc1)C(=O)c1ccc(COc2ccccc2)cc1 | -2.8% (inactive) |
